The list is a sample of the results.
CYP2C19 act = human CYP2C19 activators, primary screen, biochemical, luminescence | 96,000 tested, under 10 active | activation factor at 5 µM | recombinant CYP2C19, luciferin-H EGE luminescence; stronger effect = higher value; 0 = fully inhibited enzyme, 1 = untreated enzyme;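 active means activation factor of at least 2 at 5 µM in the primary screen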
PostGolgi yeast = phenotypic screen on post-Golgi transport, primary screen; post-Golgi transport phenotypic cell assay; inhibition, % at 10 µM; 0.9% of 98,000 active; AID 739, 2007;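 further: yeast cells grown in 1536-well plates; yeast grown about 18 h at 30C before absorbance read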
PostGolgi ctrl = growth inhibition of yeast control strain, primary screen, counter-screen for post-Golgi transport modulator project; efflux-deficient yeast background strain, growth absorbance A615, 16 h; inhibition, % at 10 µM; 5% of 98,000 active
CYP2C9 act = human CYP2C9 activators, primary screen, biochemical, luminescence | recombinant CYP2C9, luciferin-H conversion; stronger effect = higher value; factor 1 = untreated enzyme, 0 = blocked | activation factor at 5 µM | 1.4% of 96,000 active | AID 1024, 2008;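 active means activation factor of 2 or more for CYP2C9 at a 5 µM dose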
Target sequence (P11712 whole entry, looked up): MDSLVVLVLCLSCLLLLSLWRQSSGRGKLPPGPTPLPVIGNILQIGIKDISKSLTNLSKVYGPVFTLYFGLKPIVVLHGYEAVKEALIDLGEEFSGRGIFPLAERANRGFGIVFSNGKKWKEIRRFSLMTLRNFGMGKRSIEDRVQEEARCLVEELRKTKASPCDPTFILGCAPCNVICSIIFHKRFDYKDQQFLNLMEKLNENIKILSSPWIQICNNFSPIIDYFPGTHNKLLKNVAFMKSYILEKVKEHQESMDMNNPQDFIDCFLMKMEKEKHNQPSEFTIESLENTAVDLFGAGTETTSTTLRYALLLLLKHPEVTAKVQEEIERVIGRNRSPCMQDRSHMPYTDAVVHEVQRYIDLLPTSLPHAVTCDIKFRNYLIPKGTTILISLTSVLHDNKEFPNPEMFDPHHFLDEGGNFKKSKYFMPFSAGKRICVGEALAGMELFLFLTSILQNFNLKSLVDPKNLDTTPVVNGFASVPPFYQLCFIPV
CYP2C19 inh = blockers of cytochrome P450 2C19 activity – biochemical, luminescence, ADME assay, primary screen; P33261; CYP2C19 Supersomes, luciferin-H EGE luminescence, 30 min; inhibition, % at 5 µM; 21% of 96,000 active; AID 778, 2007;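 active means CYP2C19 inhibition above a set limit at 5 µM in the primary screen, cut at about 50% in these data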
CYP2C9 inh = blockers of cytochrome P450 2C9 activity – biochemical, luminescence, ADME assay, primary screen; inhibition, % at 5 µM; 20% of 96,000 active; CYP2C9 Supersomes, luciferin-H conversion;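 active means blocking of liver enzyme CYP2C9 beyond about 50% at 5 µM, limit read from the data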
Large screens that a line does not name were inactive. Unless noted, no stated cut-off is given here; in the data, active means inhibition above about 30%; inactive means the rest.

CCCn1c(=O)c(Cc2ccccc2)c(O)c2ccccc21	none
CCN(CC)C(=O)C1=C(C)NC(=O)NC1c1c(F)cccc1Cl (stereo not given)	none
Cc1ccccc1C(=O)NC1CCN(C(=O)N(c2ccccc2)c2ccccc2)CC1	CYP2C9 inh 58.3
COC(=O)c1cccc(S(=O)(=O)N2CCN(c3nc4ccccc4s3)CC2)c1	none
CCNC(=O)CSc1ncnc2sccc12	none
COc1cc(/C=N/NC(=O)c2cc(C34CC5CC(CC(C5)C3)C4)[nH]n2)ccc1O	none
Cc1ccc(-n2nc(C)c3c(C)cc(=O)[nH]c32)cc1	none
O=c1c2ccccc2ncn1-c1ccc2c(c1)OCCO2	none
COc1ccc(-c2cc(C(F)(F)F)n3nc(C(=O)NCCCn4ccnc4)cc3n2)cc1	CYP2C19 inh 82.7, CYP2C9 inh 97.8
O=C(CCc1nc2ccccc2c(=O)[nH]1)OCc1nnc(-c2ccccc2)o1	none
CCOC(=O)c1[nH]c(C)c(CCC(=O)OC)c1C	none
CCC(C)NC(=O)c1cc(OC)c(OC)c(OC)c1 (stereo not given)	none
COCCNC(=O)CN(c1ccc(OC)c(OC)c1)S(=O)(=O)c1ccc(C)cc1	none
Cc1cc(C(=O)CSc2nnnn2C)c(C)n1-c1ccc2c(c1)OCCO2	CYP2C19 inh 52, CYP2C9 inh 60
CN1C(=O)C(O)(C2COC(C)(C)CC2=O)c2cc(Br)ccc21 (stereo not given)	CYP2C19 inh 54.5
CC(Nc1cc(=O)n(C)c(=O)n1C)c1ccccc1 (stereo not given)	none (no result: CYP2C19 act, CYP2C9 act, CYP2C19 inh, CYP2C9 inh)
CCn1cnc2cc(NS(=O)(=O)c3ccc(C)cc3)ccc21	CYP2C19 inh 89, CYP2C9 inh 84
COc1ccc(CC(=O)NC(C)c2nnc(SCCOc3ccc(OC)cc3)n2C)cc1 (stereo not given)	none
O=C(CN1CCOCC1)OCCCC1CCCCC1	CYP2C19 inh 73
O=C(CCc1ccc(S(=O)(=O)N2CCCCC2)cc1)c1nnc(-c2ccccc2)o1	CYP2C19 inh 74
COc1ccc(-n2c(=O)c3ccccc3n(Cc3ccc(F)cc3)c2=O)cc1OC	none
CCc1ccc(/C=C2\SC(=S)N(CCCC(=O)Nc3ccccn3)C2=O)cc1	none
CNC(=O)COc1ncnc2sc(C)c(C)c12	none
CCN(CC)S(=O)(=O)c1ccc(S(=O)(=O)N2CCN(CCC#N)CC2)cc1	none
Cc1ccccc1OCCn1c(=O)oc2ccccc21	CYP2C19 inh 99, CYP2C9 inh 69
Cc1c(C(=O)OC(C)C)[nH]c2c1C(=O)CC(C)(C)C2	CYP2C19 inh 75, CYP2C9 inh 76
O=C(CCCN1C(=O)c2ccccc2C1=O)Nc1ccc(S(=O)(=O)N2CCCCC2)cc1	CYP2C19 inh 63, CYP2C9 inh 94
COc1ccc(CCNC(=S)Nc2cccc(C)c2)cc1	CYP2C19 inh 65
O=C(c1ccc2snnc2c1)N1CCOCC1	none
Cc1nc2ccc(S(=O)(=O)Nc3ccccc3C)cc2s1	CYP2C19 inh 97, CYP2C9 inh 70
CCOC(=O)c1c(C(F)(F)F)nc2ncccn12	none
CCc1ccc(N=c2c([N+](=O)[O-])nn(-c3ccccc3)n2O)cc1	PostGolgi ctrl 34
CC(=O)NC1(C(F)(F)F)C(=O)NC(C)=C1C#N (stereo not given)	none
Cc1ccc(-c2nc3ccccc3c(=O)n2CCN2CCOCC2)cc1	none
Cc1ccc(-n2c(SCC(=O)OC(C)C)nnc2-c2ccco2)cc1	CYP2C9 act 2.3
CCc1ccc(N2CC(C(=O)Nc3cccnc3)CC2=O)cc1 (stereo not given)	CYP2C19 inh 58, CYP2C9 inh 74
c1ccc2[nH]c(CN3CCCCC3)nc2c1	none
